Calls of active or inactive are those of the source. How the source made its calls: active means hit-call score of the fitted dose curve at least 0.9, where 1 is the maximum; inactive means score below 0.9.
The compounds below were run on Alkaline Phosphatase, Placental (ALPP) gene, ALPP (gene 250) (assay: LTEA_HepaRG_ALPP: Life Technologies and Expression Analysis (LTEA) Assay for Alkaline Phosphatase, Placental (ALPP) gene using HepaRG (AID 2283468;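 on AC50: ALPP transcript by TaqMan qRT-PCR normalized to ACTB GAPDH and POLR2A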)). Settings: mRNA level, 48 h; actives raise or lower the signal.
Experimental: LTEA_HepaRG is a cell based, multiplexed-readout assay that uses HepaRG, a human liver cell line, with measurements taken at 48 hours after chemical dosing on a 96-well plate.LTEA_HepaRG_ALPP is one of 102 assay component(s) measured in the LTEA HepaRG cell culture assay. It is a marker of Cell proliferation, survival, death.Data from the assay component LTEA_HepaRG_ALPP was analyzed into 1 endpoint. This assay endpoint, LTEA_HepaRG_ALPP, was analyzed with bidirectional fitting relative to DMSO as the negative control and baseline of activity. Using a type of inducible reporter, measures of mRNA induction for gain or loss-of-signal activity can be used to understand regulation of transcription factor activity. To generalize the intended target to other relatable targets, this assay endpoint is annotated to the phosphatase intended target family, where the subfamily is Cell proliferation, survival, death.
A total of 1060 chemcials from the ToxCast library were tested in eight-point concentration-response experiments. Cell culture and cytotoxicity assays were conducted at Thermo Fisher Scientific's Custom Services facility (Madison, WI). A single lot of human HepaRG cells (Thermo Fisher Scientific, Frederick, MD) was used for the cell culture experiments. 96-well format collagen type I coated plates of human HepaRG cells were prepared using established methods. Briefly, cryopreserved HepaRG cells were thawed, plated at a density of approximately 100,000 cells/well in HepaRG Thaw, Plate, and General Purpose media (HPRG770, Thermo Fisher Scientific), and incubated for 48 hours. 0.5% DMSO was selected as vehicle control to balance the requisite need of DMSO in HepaRG cultures to maintain differentiation (for example, baseline metabolism, proportions of hepatocytes vs. cholangiocytes), while enabling further hepatic receptor pathway activation (for example, PXR and CAR) in response to chemical exposure. 48 hours after plating, the culture medium was replaced with HepaRG Serum-Free Incudtion Media. Cells were exposed to each test chemical in duplicate and maintained in CO2 incubators for another 48 hours. Chemical plates were thawed to room temperature and 200x concentrations of treatment groups were prepared. 8-point conentration-reponse curves were made with the highest exposure at 100 uM, followed by half-log dilutions, all in 0.5% DMSO. Each test plate contained variouse controls, induction positive controls (1mM phenobarbital), cytotoxicity positive controls ([…] aflatoxin B1), vehicle controls (0.5% DMSO), and total lysis controls (0.5% DMSO). Cell morphology images were taken using an Essen IncuCyte FLR automated microscope, with six 96-well plates imaged in about 24 minutes. Images were captured and exported and JPEG files. Spent culture media was transfered to black-well plates for the LDH assay, and remaining media was sorted at -80 C for later use. Cells were treated with RLT buffer and frozen until shipped for gene expression analysis. Total RNA was isolated from the cell suspension in 75 uL of Buffer RLT (Qiagen, Germantown, MD 20874) by Quintiles/Expression Analysis (Durham, NC) using a custom isolation procedure. Total RNA from each plate well was transferred to a preamplification plate. Fluidigm's 96.96 Dynamic ArrayTM (Fluidigm, Amsterdam, the Netherlands) technology was used for gene expression analyses by quantitative reverse transcription polymerase chain reaction (qRT-PCR, performed by Quintiles/Expression Analysis, Durham, NC)89. Standard TaqManTM Assays (Applied Biosystems/ThermoFisher Scientific, Foster City, CA) were used to assess the expression of 93 genes selected based on their selectivity and sensitivity to important hepatic receptors known to be modulated by environmental chemicals; importance in human hepatocyte functionality; and hepatotoxicity. […]

Structure (SMILES) | outcome | AC50
CN=C=S | inactive | 
O=C(Nc1ccccc1-c1ccc(Cl)cc1)c1cccnc1Cl | inactive | 
O=P(O)(O)CCCl | inactive | 
CC1(C)C(C(=O)OC(C#N)c2cccc(Oc3ccccc3)c2)C1(C)C (stereo not given) | inactive | 
CCNP(=S)(OC)O/C(C)=C/C(=O)OC(C)C (stereo not given) | inactive | 
O=C(O)c1c(Cl)ccc2cc(Cl)cnc12 | inactive | 
CS(=O)(=O)c1cc(C(F)(F)F)ccc1C(=O)c1cnoc1C1CC1 | inactive | 
CCCCOCN(C(=O)CCl)c1c(CC)cccc1CC | inactive | 
CCOc1cc(C(C)(C)C)ccc1C1COC(c2c(F)cccc2F)=N1 (stereo not given) | inactive | 
COC(=O)NS(=O)(=O)c1ccc(N)cc1 | inactive | 
Nc1cnn(-c2ccccc2)c(=O)c1Cl | inactive | 
O=C1C2CC=CCC2C(=O)N1SC(Cl)(Cl)Cl (stereo not given) |  | 10.8 µM (active)
CC(C)NC(=O)N1CC(=O)N(c2cc(Cl)cc(Cl)c2)C1=O | inactive | 
Cc1cc(C)nc(Nc2ccccc2)n1 | inactive | 
CC(C)Oc1cccc(NC(=O)c2ccccc2C(F)(F)F)c1 | inactive | 
COc1ccc(-c2ccccc2)cc1NNC(=O)OC(C)C | inactive | 
CC(C)(C)C(=O)C(Oc1ccc(Cl)cc1)n1cncn1 (stereo not given) | inactive | 
COCC(=O)N(c1c(C)cccc1C)C(C)C(=O)OC (stereo not given) | inactive | 
COC(=O)c1c(C(F)F)nc(C(F)(F)F)c(C2=NCCS2)c1CC(C)C | inactive | 
CCOP(=S)(OCC)Oc1nc(Cl)n(C(C)C)n1 | inactive | 

Structure (SMILES) | outcome | AC50
COc1cc(OC)nc(NC(=O)NS(=O)(=O)c2ncccc2OCC(F)(F)F)n1 | inactive | 
Cn1c(-c2ccccc2)cc(-c2ccccc2)[n+]1C |  | 50 µM (active)
COP(=O)(OC)O/C(C)=C/C(=O)N(C)C | inactive | 
COCC(C)N(C(=O)CCl)c1c(C)csc1C (stereo not given) | inactive | 
COCc1cnc(C2=NC(C)(C(C)C)C(=O)N2)c(C(=O)O)c1 (stereo not given) | inactive | 
Nc1c(Cl)c(F)nc(OCC(=O)O)c1Cl | inactive | 
CCN(CC)C(=O)C(C)Oc1cccc2ccccc12 (stereo not given) |  | 84.3 µM (active)
CNC(=O)Oc1cccc2ccccc12 | inactive | 
C=C(C)CN(CC)c1c([N+](=O)[O-])cc(C(F)(F)F)cc1[N+](=O)[O-] | inactive | 
N#CN=C1SCCN1Cc1ccc(Cl)nc1 | inactive | 
CCOP(=O)(OCC)Oc1nc(Cl)c(Cl)cc1Cl | inactive | 
CC(C)C1(C)N=C(c2ncccc2C(=O)O)NC1=O (stereo not given) | inactive | 
CCOc1nc(F)cc2nc(S(=O)(=O)Nc3c(Cl)cccc3Cl)nn12 | inactive | 
COC(=O)N(C(=O)N1CO[C@@]2(C(=O)OC)Cc3cc(Cl)ccc3C2=N1)c1ccc(OC(F)(F)F)cc1 | inactive | 
COc1cc(Cl)c(OC)cc1Cl | inactive | 
CCOC(=O)C(C)OC(=O)c1cc(Oc2ccc(C(F)(F)F)cc2Cl)ccc1[N+](=O)[O-] (stereo not given) | inactive | 
CO/N=C(/C1=NOCCO1)c1ccccc1Oc1ncnc(Oc2ccccc2Cl)c1F |  | 5.39 µM (active)
CCCC(=NOCC)C1=C(O)CC(CC(C)SCC)CC1=O (stereo not given) | inactive | 
CCCCC(O)(Cn1cncn1)c1ccc(Cl)cc1Cl (stereo not given) |  | 73.3 µM (active)
CC(C)N1C(=O)c2ccccc2NS1(=O)=O | inactive | 
